In PubChem BioAssay (NCATS):
Values joined by “and” are separate entries in the source; they are usually repeats but may differ in a detail not shown here. Identical values can stand only once. Results filed as inconclusive are left out. A number with no mark means an inactive call. Active and inactive are the calls of the source. The call rests on the fitted dose curve; in most records, active means well fitted curve in the direction sought with a large enough effect; inconclusive means small, poorly fitted or top-dose-only effect, or another doubt; inactive means no such curve, though single readings can be large; an effect the other way counts as inactive or inconclusive.

Key:
[1] = Viability qHTS for spleen associated tyrosine kinase inhibitor (SYKi) naive MV4-11 cells (AID 1963823); further: nearly all actives have a fitted effect of over 40% in size
Summary of the method: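 Read-out: CellTiter-Glo luminescence. Exposure: 72 hr, 37 C, 5% CO2, 95% humidity. Cells: MV4-11 without SYK inhibitor history, 500/well, qHTS format.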

[2] = Viability qHTS for spleen associated tyrosine kinase inhibitor (SYKi) drug resistant MV4-11 cells (AID 1963824); further: nearly all actives have a fitted effect of over 35% in size
Summary of the method: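 CellTiter-Glo luminescence, read 10 min after reagent addition, reports viability after a 72 hr compound exposure. Cells are an MV4-11 line made resistant to SYK inhibition, seeded at 500 per well onto compound-containing plates.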

[3] = Cellular viability qHTS for adrenocortical cancer (ACC) cell line SW-13 (AID 1963989); conditions: SW-13 ACC cells viability, CellTiter-Glo, 48 h; activity (max response): stronger effect = lower value; further: nearly all actives have a fitted effect of over 65% in size;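 on activity (max response): cells grown in serum-free medium with ITS supplement; on the % scale 0 is the no-effect control and ±100 the full control effect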
Summary of the method: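 Compound titrations (up to 46 uM final, in DMSO) were applied to SW-13 cells for 48 h at 37C/5% CO2. Reading used CellTiter-Glo after 20 min at room temperature; fitted curves yielded IC50 and efficacy.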

[4] = Cellular viability qHTS for adrenocortical cancer (ACC) cell line NCI-H295R (AID 1963990); further: nearly all actives have a fitted effect of over 60% in size
Summary of the method: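 Readout: CellTiter-Glo luminescence, 20 min RT. Exposure: 48 h, 37C/5% CO2. Cells: NCI-H295R, ITS-DMEM serum-free. Range: up to 46 uM. Analysis: 4PL fit, IC50 plus efficacy.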
Potency means the concentration at half of the fitted maximal effect.

Row | Structure (SMILES) | Potency [1] | Potency [2] | activity (max response) [3] | Potency [4] | Potency [3]
1 | Cc1ccc(S(=O)(=O)N[C@@H](CCCCN)C(=O)CCl)cc1 | inactive | inactive | 15.2% | inactive | 
2 | CC(C)(O)/C=C\C(=O)[C@](C)(O)[C@H]1[C@H](O)C[C@]2(C)[C@@H]3CC=C4[C@@H](C=C(O)C(=O)C4(C)C)[C@]3(C)C(=O)C[C@@]12C | 0.059 µM (active) | 46.8 nM (active) |  | 1.26 µM (active) | 562 nM (active)
3 | CC(C)[C@]12O[C@H]1[C@@H]1O[C@]13[C@]1(O[C@H]1C[C@H]1C4=C(CC[C@@]13C)C(=O)OC4)[C@@H]2O | 0.0166 µM (active) | 9.2 nM (active) and 16.6 nM (active) |  | 0.316 µM (active) | 251 nM (active)
4 | O=C(NC(O)C(Cl)(Cl)Cl)NC(O)C(Cl)(Cl)Cl (stereo not given) | inactive | inactive | 11.7% | inactive | 
5 | O=C(O)c1ccc2[nH]cc(CCCCN3CC=C(c4ccccc4)CC3)c2c1 | 9.44 µM (active) | inactive | -1.83% | inactive | 
6 | COc1ccc(OC)c(CC(C)N)c1 (stereo not given) | inactive | inactive | -20.2% | inactive | 
7 | COC12C(COC(N)=O)C3=C(C(=O)C(C)=C(N)C3=O)N1CC1C2N1C (stereo not given) | 0.59 µM (active) | 833 nM (active) |  | 15.8 µM (active) | 25100 nM (active)
8 | COc1cc(N)c(Cl)cc1C(=O)NC1CN2CCC1CC2 (stereo not given) | inactive | inactive | -1.3% | inactive | 
9 | CC(C)NCC(O)c1ccc(N)c(C#N)c1 (stereo not given) | inactive | inactive | 6.97% | inactive | 
10 | O=C(O)c1ccc(=O)[nH]c1 | inactive | inactive | 7.49% | inactive | 
11 | Oc1cc(Cl)ccc1Oc1ccc(Cl)cc1Cl | 19.7 µM (active) | 7.85 µM (active) and 16.8 µM (active) |  | 3.16 µM (active) and 18.4 µM (active) | 7.94 µM (active) and 13 µM (active)
12 | CCCCCCCCCCCC[N+](C)(C)CCOc1ccccc1 | 2.66 µM (active) | 2660 nM (active) |  | 23.1 µM (active) | 5170 nM (active)
13 | CN1[C@H]2CC(O)C[C@H]1[C@H]1O[C@H]12 (stereo not given in full) | inactive | inactive | 10.2% | inactive | 
14 | C[C@H]1CCC/C=C/C2C[C@H](O)C[C@H]2[C@H](O)/C=C/C(=O)O1 (stereo not given in full) | 184 nM (active) and 148 nM (active) | 92 nM (active) and 118 nM (active) |  | 0.224 µM (active) | 282 nM (active)
15 | CC(C)(C)NC[C@H](O)c1ccc(O)cc1Cl | inactive | inactive | 9.97% | inactive | 
16 | CN1CCC(O)(c2ccc(F)cc2)C(C(=O)c2ccc(F)cc2)C1 (stereo not given) | inactive | inactive | 0.424% | inactive | 
17 | N[C@@H]1C[C@H]1c1ccccc1 | 16.6 µM (active) | 11.9 µM (active) and 3.72 µM (active) | 6.98% | inactive | 
18 | C[C@@H]1CN(C2CCC(C#N)(c3ccc(F)cc3)CC2)CC[C@]1(C(=O)O)c1ccccc1 (stereo not given in full) | inactive | inactive | -0.484% | inactive | 
19 | CC1(C)C(C=C(Cl)Cl)C1C(=O)OC(C#N)c1cccc(Oc2ccccc2)c1 (stereo not given) | 2.66 µM (active) | inactive | 4.33% | inactive | 
20 | CCC(=O)OC1(c2ccccc2)CCN(C)CC1 | inactive | inactive | -11.5% | inactive | 
21 | C/C(=C\c1csc(C)n1)[C@@H]1C[C@@H]2O[C@]2(C)CCC[C@H](C)[C@H](O)[C@@H](C)C(=O)C(C)(C)[C@@H](O)CC(=O)O1 | 0.0047 µM (active) | 4.7 nM (active) |  | 0.0282 µM (active) | 
22 | NCC(O)c1ccc(O)cc1 (stereo not given) | inactive | inactive |  | inactive | 
23 | O=C(N/N=C/c1ccc([N+](=O)[O-])o1)c1cc([N+](=O)[O-])cc([N+](=O)[O-])c1O | inactive | inactive |  | inactive | 
24 | CCN(CC)CCOC(=O)C(C)(c1ccccc1)c1ccccc1 | inactive | inactive | -13.3% | inactive | 
25 | Clc1ccc(COC(Cn2ccnc2)c2ccc(Cl)cc2Cl)cc1 (stereo not given) | 8.33 µM (active) | 8330 nM (active) |  | 22.4 µM (active) | 25100 nM (active)
26 | CO/C=C(/C(=O)OC)c1ccccc1Oc1cc(Oc2ccccc2C#N)ncn1 | 13.7 µM (active) | 8630 nM (active) |  | 7.94 µM (active) | 
